In the library only some 2.4% were active in any assay of this set; here they are far more common.
Pol eta inh = qHTS for Inhibitors of Polymerase Eta; recombinant Pol eta, fluorescent DNA replication assay; Potency, µM (top dose mostly 114 µM), most hits filed as inhibitors; hit rate 1.2% among 390,000
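Fluorescent replication assay: 50 nM final substrate added after a 15 min room-temperature compound preincubation with 10 nM enzyme. Signal taken at 0 min and again at 10 min.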
POLI inh = qHTS for Inhibitors of Polymerase Iota; DNA polymerase iota (Homo sapiens), Q9UNA4; Pol iota fluorescent replication assay, 10 min; Potency, µM (highest dose often 115 µM), hits mostly inhibitors; hit rate 1% among 390,000; AID 588590, 2011
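Pol iota at 10 nM preincubated 15 min with compounds at room temperature; reaction started with fluorescent substrate, 50 nM final. Fluorescence read kinetically at 0 and 10 min; buffer-only wells as negative control.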
TDP1 inh = qHTS Assay for Inhibitors of Tyrosyl-DNA Phosphodiesterase (TDP1); Tyrosyl-DNA phosphodiesterase 1 (Homo sapiens), Q9NUW8; recombinant TDP1, AlphaScreen DNA substrate cleavage; Potency, µM (top dose mostly 130 µM), usual class: inhibitors; hit rate 0.28% among 350,000; AID 485290, 2010; further: nearly all actives have a fitted effect of over 40% in size
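Here, a 5' biotin and 3' phosphotyrosine-FITC DNA oligonucleotide reports Tdp1 activity: intact substrate bridges AlphaScreen beads, while cleavage leaves a 3' phosphate and drops signal. All incubations at room temperature.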
POLB inh = qHTS Assay for Inhibitors of DNA Polymerase Beta; Pol beta primer extension/strand displacement, fluorescence kinetic; P06746; hit rate 1.3% among 340,000; Potency, µM (titrated, usually from 114 µM), hits mostly inhibitors
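Values derive from four-parameter Hill fits of normalized kinetic data: reads at 0 and 10 min following addition of 50 nM substrate to 10 nM Pol beta preincubated 15 min with compound.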
POLK inh = qHTS for Inhibitors of Polymerase Kappa | DNA polymerase kappa (Homo sapiens), Q9UBT6 | hit rate 0.53% among 400,000 | Potency, µM (highest dose often 107 µM), usual class: inhibitors | purified Pol kappa, fluorescent DNA synthesis assay, 10 min | AID 588579, 2011
Target sequence (Q9UBT6 whole entry, looked up): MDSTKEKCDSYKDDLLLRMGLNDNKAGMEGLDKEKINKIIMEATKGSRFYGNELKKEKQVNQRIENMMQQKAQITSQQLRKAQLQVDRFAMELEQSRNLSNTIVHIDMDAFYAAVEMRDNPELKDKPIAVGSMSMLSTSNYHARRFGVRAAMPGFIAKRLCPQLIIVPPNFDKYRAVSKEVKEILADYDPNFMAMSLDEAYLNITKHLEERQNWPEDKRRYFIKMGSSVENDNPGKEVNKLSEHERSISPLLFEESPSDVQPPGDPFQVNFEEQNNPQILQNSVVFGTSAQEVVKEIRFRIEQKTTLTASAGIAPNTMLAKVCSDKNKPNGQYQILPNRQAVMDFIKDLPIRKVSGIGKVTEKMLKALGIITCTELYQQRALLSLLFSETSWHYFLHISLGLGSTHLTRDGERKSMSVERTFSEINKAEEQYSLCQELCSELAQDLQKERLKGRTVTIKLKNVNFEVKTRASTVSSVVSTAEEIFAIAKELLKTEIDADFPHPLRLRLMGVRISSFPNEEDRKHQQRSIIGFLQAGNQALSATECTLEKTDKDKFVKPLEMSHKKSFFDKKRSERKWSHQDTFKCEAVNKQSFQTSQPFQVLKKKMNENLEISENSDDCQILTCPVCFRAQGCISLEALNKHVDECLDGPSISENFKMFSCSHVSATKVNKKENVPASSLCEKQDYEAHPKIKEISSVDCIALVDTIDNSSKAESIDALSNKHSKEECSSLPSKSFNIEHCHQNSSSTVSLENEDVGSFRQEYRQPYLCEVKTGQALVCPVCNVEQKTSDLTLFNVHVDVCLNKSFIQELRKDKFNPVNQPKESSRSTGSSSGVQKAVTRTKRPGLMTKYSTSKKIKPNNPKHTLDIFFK
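Activity was followed as the change in fluorescence between reads at 0 and 10 min after starting the reaction with 50 nM substrate. Beforehand, 10 nM polymerase had been preincubated with compound for 15 min at room temperature.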
Each line names hits and unclear results; the compound was inactive in the other large screens; ! = a repeat was not active. The call rests on the fitted dose curve; in most records, active means well fitted curve in the direction sought with a large enough effect; inconclusive means small, poorly fitted or top-dose-only effect, or another doubt; inactive means no such curve, though single readings can be large; an effect the other way counts as inactive or inconclusive.

CC(=O)c1ccc(OCc2cn(CC(=O)c3ccc(O)cc3)nn2)c(C)c1	none (no result: POLI inh, TDP1 inh, POLB inh, POLK inh)
CCc1ccc(NS(=O)(=O)c2cc(OC)ccc2OC)cc1	none
C/C(=N/NC(=O)CNC(=O)/C=C/c1ccco1)c1ccc(Cl)cc1	POLB inh 22µM
O=C(/C=C/c1ccccc1)c1cc(Br)ccc(=O)c1O	Pol eta inh inconclusive, POLI inh 3.2µM, POLB inh inconclusive, POLK inh 40µM (no result: TDP1 inh)
CC1CCC(NC(=O)C2CCN(S(=O)(=O)c3ccc4nc5c(c(C(=O)O)c4c3)CC(C)CC5)CC2)CC1 (centres undefined)	none
C=C1C=CS(=O)(=O)N(C(CC(C)C)C(=O)OC)C1 (centres undefined)	none (no result: Pol eta inh, POLB inh)
CC1=C(C#N)C(=O)N(C2CCS(=O)(=O)C2)C(=O)/C1=C\c1ccc(C)o1 (centres undefined)	POLB inh 13µM (no result: Pol eta inh, POLI inh, POLK inh)
CN(CC(=O)NC(=O)NCc1ccccc1)CC(=O)Nc1ccc(Cl)c(C(F)(F)F)c1	POLI inh 89µM (no result: TDP1 inh, POLB inh)
CC(C)c1cnc2c(c1SCc1ccc([N+](=O)[O-])cc1)c(=O)n(C)c(=O)n2C	none
Cc1ccc(OCCSc2nc(-c3ccccc3C)nc3cc(=O)[nH]n23)cc1Cl	Pol eta inh 89.1µM, POLI inh inconclusive, POLB inh inconclusive, POLK inh inconclusive
COC(=O)CSc1nc(N)c(C#N)c(-c2ccco2)c1C#N	Pol eta inh inconclusive
CC(=O)c1ccc(OCc2cn(CC(=O)c3ccc(O)cc3)nn2)cc1	POLI inh inconclusive (no result: TDP1 inh, POLB inh)
Cc1ncc(CO)c2c1Oc1nc(-c3ccccc3)nc(SCC(=O)N(C)c3ccccc3)c1C2	POLB inh 56µM (no result: Pol eta inh, POLI inh, POLK inh)
Cn1c2ccccc2n2c(=O)c(Cl)c(-c3ccccc3)c(C#N)c12	none
COc1ccc2c(Cl)c(-c3nnc(SCC(=O)c4ccccc4)n3C)sc2c1	Pol eta inh inconclusive, TDP1 inh 89µM
O=C(Nc1nc(-c2ccccn2)cs1)c1ccc([N+](=O)[O-])o1	Pol eta inh 35.5µM, POLI inh 22.4µM, POLB inh inconclusive
Cc1ccc2c(c1C)-c1c(ccc(C)c1C)C(=O)C2=O	Pol eta inh 22µM, POLI inh 25µM (no result: TDP1 inh, POLB inh)
Cc1cccc(C(=O)NC2CCN(C#N)CC2)c1	none (no result: Pol eta inh, POLI inh, POLB inh, POLK inh)
Cc1cc(C)nc(SCCc2ccncc2)n1	POLI inh 22µM
O=C(CCS(=O)(=O)c1ccccc1)Nc1nc2cc3c(cc2s1)OCCO3	Pol eta inh inconclusive
CCc1ccc(-n2nc(CO)c(C(=O)NCc3ccccc3OC)n2)cc1	none
CCNC(=O)COc1ccc(/C=N/NC(=O)c2cccnc2)cc1OC	none
O=c1c2ccccc2n(Cc2c(F)cccc2Cl)c(=O)n1Cc1ccccc1	none
COc1ccc(C2Oc3ccccc3C(=O)N2Cc2ccccc2)cc1COc1ccc(NC(C)=O)cc1 (centres undefined)	none (no result: Pol eta inh, POLI inh, POLB inh, POLK inh)
Cc1nn(-c2ccccc2)c2sc(-c3nnc(SCC(=O)O)o3)cc12	Pol eta inh 89µM
COC(=O)Cc1[nH]nc2c1C(c1ccc(O)c(OC)c1)C(C#N)=C(N)O2 (centres undefined)	Pol eta inh 45µM, POLI inh 8.9µM (no result: TDP1 inh)
Cc1cc(C)cc(OCC(=O)N/N=C/c2ccco2)c1	none
Cc1occc1C(=O)NCc1cccc(CNC(=O)c2ccoc2C)c1	Pol eta inh 3.5µM, POLI inh 16µM, POLB inh 22µM, POLK inh 32µM (no result: TDP1 inh)
COC(=O)c1c(NC(=O)COC(=O)c2ccc(C)s2)sc2c1CCCCC2	none
O=C(O)[C@H]1NCCC[C@H]1C(=O)O	none
CSCC[C@H](NC(=O)[C@H](CC(C)C)NC(=O)CNC(=O)[C@H](Cc1ccc(O)cc1)NC(=O)[C@H](Cc1ccccc1)NC(=O)[C@H](CCCCN)NC(=O)[C@H](CC(N)=O)NC(=O)[C@@H]1CCCN1C(=O)[C@H](CC(=O)O)NC(=O)[C@H](C)NC(=O)[C@@H]1CCC(=O)N1)C(N)=O	none (no result: Pol eta inh, POLI inh, POLB inh)
Cc1ccc2nc3c(c(C(=O)O)c2c1)CCC3	Pol eta inh 32µM, POLI inh inconclusive, POLB inh 45µM
CN(C)CCN1C(=O)c2cccc3cc([N+](=O)[O-])cc(c23)C1=O	Pol eta inh inconclusive, POLI inh 79.4µM, POLK inh inconclusive (no result: TDP1 inh, POLB inh)
O=c1oc(-c2ccccc2)nc2sc3c(c12)CCC3	Pol eta inh inconclusive, POLI inh inconclusive, POLB inh 11µM, POLK inh 79µM (no result: TDP1 inh)
O=c1c2ccccc2nc(/C=C/c2ccc([N+](=O)[O-])o2)n1CCCO	Pol eta inh 16µM, POLB inh inconclusive
Cc1ccc(NC(=O)C(C)OC(=O)c2nc(Cl)ccc2Cl)cc1S(=O)(=O)N1CCOCC1 (centres undefined)	Pol eta inh inconclusive, POLI inh inconclusive (no result: TDP1 inh, POLB inh)

Source: PubChem
